# Data taken from PubChem BioAssay AID720594 (Broad Institute, 2013).
# Results with a measured potency or affinity are listed apart. Values without a mark were called inactive.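 Rule for the calls: active = falling ATP light signal with a fitted half-maximal concentration at most twice the highest valid tested dose; inconclusive = flat fit with moderate signal loss, or poor fit; inactive = the rest.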
# Assay: ATP-based viability loss in HepG2 cells – cell-based, CellTiter-Glo luminescence, dry powder, set 3, cytotoxicity control, dose response (AID 720594)
# Settings: 72 h; series mostly up to 26 µM; activity change, negative = cytotoxicity: at the top concentration
row,Structure (SMILES),"activity change, negative = cytotoxicity"
1,COC(=O)Cc1cc(=O)n(-c2nc3ccccc3[nH]2)[nH]1,-21.4%
2,CC(C)CC(=O)NC(c1cccs1)c1ccc2cccnc2c1O (stereo not given),14.7%
3,CC1CCN(S(=O)(=O)c2ccc(C(=O)Nc3nnc(-c4ccccn4)o3)cc2)CC1,-20.6%
4,CC(C)Cc1nnc(NC(=O)c2cccc(S(=O)(=O)N3CCOCC3)c2)s1,-14.8%
5,O=C(Nc1nc(-c2ccncc2)cs1)c1cccc(S(=O)(=O)N2CCOCC2)c1,-10.9%
6,O=C(Nc1nc(-c2ccccn2)cs1)c1ccco1,-7.91%
7,O=C(Nc1nc(-c2ccncc2)cs1)c1ccco1,-15.6%
8,O=C(CSc1ccc(-c2ccccn2)nn1)Nc1ccccc1,-17.6%
9,Cc1ccc(C(=O)Nc2nc(-c3ccccc3)cs2)o1,-10.1%
10,O=C(Cc1ccccc1)NC(c1ccco1)c1ccc2cccnc2c1O (stereo not given),-14.6%
11,COC(=O)c1ccc(NC(=O)CSc2ccc(-c3ccccn3)nn2)cc1,-20.2%
12,Cc1ccc(C(=O)Nc2nc(-c3ccccn3)cs2)cc1S(=O)(=O)N1CCOCC1,-14.4%
13,CCc1cc2c(=O)[nH]c(-c3ccccn3)nc2s1,15.8%
14,Cc1ccc(S(=O)(=O)CCc2nnc(NC(=O)c3ccccc3)s2)cc1,-8.3%
15,CC1CCN(S(=O)(=O)c2ccc(C(=O)Nc3nnc(C4CC4)o3)cc2)CC1,-15.2%
